Source: PubChem BioAssay
Beta apoptosis: beta cell apoptosis inhibition; protection from apoptosis, % (test concentration not listed); INS-1E cytokine-induced death, ATP luminescence, 48 h; percent of positive-control rescue, neutral wells zero; AID 435005; 300,000 tested, 0.8% active;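 active = Every replicate reaches about 75%, or at least half do and their mean reaches it too, limit read from the data; inconclusive = At least half of replicates reach the limit but their mean does not; inactive = Under half of replicates reach the limit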;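 note: higher means more ATP so stronger rescue from cytokine killing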
Calb FLC: C. albicans growth modulation with fluconazole; C. albicans CaCi-2 (fluconazole-resistant clinical isolate) + fluconazole, Alamar Blue growth, 48 h; growth inhibition, % (concentration not given with the values); 300,000 tested, 0.57% active; AID 1979;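 active = growth inhibition above about 58% in most replicates, limit read from the data, passing the limit was not always enough; inconclusive = exactly half the replicates above a set limit; inactive = most replicates below a set limit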;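 note: all wells also contain fluconazole at 8 µg/ml as a sub-toxic cotreatment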
MPTP inh: inhibitors of mitochondrial permeability transition pore; 360,000 tested, 1.4% active; inhibition, % at 10 µM; isolated mouse mitochondria, Ca2+ swelling absorbance, 30 min;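 active = inhibition of 50% or more, scaled per plate between neutral and stimulator controls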
CSC inhib: blocks cancer stem cells; cancer stem cell-like cells viability, luminescence; inhibition, % at 7.5 µM; 300,000 tested, 1.1% active; in the data active = inhibition above about 75%; inconclusive = no clear call, values can overlap the other calls; tested in HMLE shEcad cells
Mdm2 MdmX PPI: human Mdm2/MdmX binding inhibition | O15151+Q00987 | SaOS-2 split-luciferase Mdm2/MdmX complementation, luminescence | inhibition, % at 8 µM | 330,000 tested, 3% active;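 active = inhibition of at least 50% at 8 µM in the primary screen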
Target sequence (O15151 whole entry, looked up): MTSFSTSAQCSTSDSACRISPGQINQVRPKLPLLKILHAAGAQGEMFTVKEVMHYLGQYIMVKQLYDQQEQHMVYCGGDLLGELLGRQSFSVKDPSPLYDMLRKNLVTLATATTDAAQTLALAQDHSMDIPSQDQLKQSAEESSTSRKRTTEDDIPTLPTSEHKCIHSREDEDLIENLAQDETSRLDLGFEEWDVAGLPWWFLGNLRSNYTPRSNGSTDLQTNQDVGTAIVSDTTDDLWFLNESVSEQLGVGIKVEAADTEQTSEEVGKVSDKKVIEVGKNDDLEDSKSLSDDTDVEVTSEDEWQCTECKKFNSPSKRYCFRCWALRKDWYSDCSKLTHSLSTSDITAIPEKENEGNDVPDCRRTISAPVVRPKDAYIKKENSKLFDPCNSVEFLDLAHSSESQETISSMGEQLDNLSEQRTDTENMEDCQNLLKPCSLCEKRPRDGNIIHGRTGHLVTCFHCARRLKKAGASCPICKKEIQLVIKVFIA
Target sequence (Q00987 whole entry, looked up): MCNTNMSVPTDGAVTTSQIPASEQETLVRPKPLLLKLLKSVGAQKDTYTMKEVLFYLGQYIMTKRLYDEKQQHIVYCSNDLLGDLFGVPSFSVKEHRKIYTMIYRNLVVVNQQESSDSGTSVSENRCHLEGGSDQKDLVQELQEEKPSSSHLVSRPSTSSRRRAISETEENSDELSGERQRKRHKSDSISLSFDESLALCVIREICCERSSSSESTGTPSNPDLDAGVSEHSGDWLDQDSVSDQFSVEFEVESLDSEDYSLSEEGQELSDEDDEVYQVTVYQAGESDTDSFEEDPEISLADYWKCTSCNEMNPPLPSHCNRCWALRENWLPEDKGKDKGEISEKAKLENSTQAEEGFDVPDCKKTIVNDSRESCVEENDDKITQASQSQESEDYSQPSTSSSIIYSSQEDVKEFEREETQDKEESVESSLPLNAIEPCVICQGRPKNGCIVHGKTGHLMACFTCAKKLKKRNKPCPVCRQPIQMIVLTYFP
MPTP counter: membrane potential counter-screen of mitochondrial pore inhibitors; isolated mitochondria, Rhodamine 123 fluorescence; 5,000 tested, 78% active; inhibition, % at 10 µM; shares compounds with MPTP inh; in the data active = inhibition above about 22%
MPTP swell DR: MPTP inhibition, dose response swelling confirmation. shares compounds with MPTP inh. isolated mitochondria swelling, absorbance. IC50, µM. 780 tested, 58% active; in the data active = IC50 below about 20 µM
MPTP counter DR: counter-screen for mitochondrial permeability transition pore inhibitors, dose response. shares compounds with MPTP inh. isolated mitochondria counterscreen, fluorescence read-out. IC50, µM. 780 tested, 49% active; in the data active = IC50 below about 80 µM
Hits are given with their value. The list is not random: actives were taken first. Their share in the collection is about 4.8%.

What do the screens show for `CCN1CCN(C(=S)Nc2ccc3nc(N4CCN(CC)CC4)cc(C)c3c2)CC1`?
Beta apoptosis: inactive; Calb FLC: inactive; MPTP inh: inactive; CSC inhib: inactive; Mdm2 MdmX PPI: inactive

How did CN1C(=CC=C2C=C(I)C(=O)C(I)=C2)C(C)(C)c2ccccc21 do in these assays?
MPTP inh: 66.6; MPTP counter: inactive

What do the screens show for `O=C(Nc1ccccc1)Nc1ccc(Cl)c(S(=O)(=O)N2CCOCC2)c1`?
Beta apoptosis: inactive; Calb FLC: inactive; MPTP inh: 62.2; CSC inhib: inactive; Mdm2 MdmX PPI: inactive; MPTP counter: 85.7

What do the screens show for `S=C(Nc1ccc(Nc2ccccc2)cc1)NC1CCCCCC1`?
Beta apoptosis: inactive; Calb FLC: inactive; MPTP inh: 63.1; CSC inhib: 78.1; Mdm2 MdmX PPI: inactive; MPTP counter: 65.6

Results for COc1ccc(C(=O)N/N=C(\C)c2ccc(NC(=O)Cc3ccccc3)cc2)c(OC)c1 ?
Beta apoptosis: inactive; Calb FLC: inactive; MPTP inh: inactive; CSC inhib: inactive; Mdm2 MdmX PPI: inactive

How did COCc1cccc(-c2csc(C(C)(O)c3cccc(OC)c3)n2)c1 (stereo not given) do in these assays?
MPTP inh: inactive

How did CCOc1cc(NC(=O)C2CC2)c(OCC)cc1NC(=O)c1cccc(F)c1 do in these assays?
Beta apoptosis: inactive; Calb FLC: inactive; MPTP inh: 106; CSC inhib: inactive; Mdm2 MdmX PPI: inactive; MPTP counter: inactive; MPTP swell DR: inactive; MPTP counter DR: inactive

Results for CCOc1ccc(Nc2nc(Cc3nnc(SCC(=O)c4ccc(C)c(C)c4)o3)cs2)cc1 ?
Beta apoptosis: 97.4; Calb FLC: inactive; MPTP inh: 83.0; CSC inhib: inactive; Mdm2 MdmX PPI: inactive; MPTP counter: 74.1

How did Cc1onc(-c2c(F)cccc2Cl)c1C(=O)NCCc1ccncc1 do in these assays?
Beta apoptosis: inactive; Calb FLC: inactive; MPTP inh: inactive; CSC inhib: inactive; Mdm2 MdmX PPI: inactive

Results for COc1ccc(S(=O)(=O)NC(=O)C2(C)CCN2C(=O)CC2CCCC2)cc1 (stereo not given) ?
MPTP inh: inactive

How did CCOC(=O)c1c(C(F)(F)C(F)(F)C(F)(F)C(F)(F)F)n[nH]c1C do in these assays?
Beta apoptosis: inactive; Calb FLC: inactive; MPTP inh: 73.4; Mdm2 MdmX PPI: inactive; MPTP counter: 77.9

How did FC(F)(F)c1nnc(Nc2ccc(Cl)cc2)s1 do in these assays?
Beta apoptosis: inactive; Calb FLC: inactive; MPTP inh: 79; CSC inhib: inactive; Mdm2 MdmX PPI: inactive; MPTP counter: 75

How did O=[N+]([O-])c1ccc2nc(-c3ccncc3)[nH]c2c1 do in these assays?
Beta apoptosis: inactive; Calb FLC: inactive; MPTP inh: inactive; CSC inhib: inactive; Mdm2 MdmX PPI: inactive

Results for Cc1ccc(Cl)cc1-c1cc(C(=O)N2CCN(c3ccncc3)CC2)[nH]n1 ?
MPTP inh: inactive

How did OC(COc1ccc(Cl)cc1)CN1C2=NCCCN2c2ccccc21 (stereo not given) do in these assays?
Calb FLC: inactive; MPTP inh: 70.2; CSC inhib: inactive; Mdm2 MdmX PPI: inactive; MPTP counter: inactive; MPTP swell DR: 18.5; MPTP counter DR: inactive

How did CCN=c1scc(-c2ccc(F)cc2)n1/N=C/c1ccccn1 do in these assays?
Beta apoptosis: inactive; Calb FLC: inactive; MPTP inh: inactive; CSC inhib: inactive; Mdm2 MdmX PPI: inactive

What do the screens show for `CCCCC(=O)NC(=S)NNC(=O)c1ccc(Cl)cc1Cl`?
Calb FLC: inactive; MPTP inh: 51.0; MPTP counter: inactive; MPTP swell DR: 15.1; MPTP counter DR: inactive

How did CC(=O)c1cccc(NS(=O)(=O)c2ccc(N/C=C\C(=O)c3ccc(C)cc3)cc2)c1 do in these assays?
Beta apoptosis: inactive; Calb FLC: inactive; MPTP inh: 106.2; CSC inhib: inactive; Mdm2 MdmX PPI: inactive; MPTP counter: 84.6

How did Cc1ccccc1NS(=O)(=O)c1cc(C(=O)Nc2cccc([N+](=O)[O-])c2)ccc1C do in these assays?
Beta apoptosis: inactive; Calb FLC: inactive; MPTP inh: 98; CSC inhib: inactive; Mdm2 MdmX PPI: inactive; MPTP counter: 78

How did O=C(c1cc(COc2cccc(C(F)(F)F)c2)on1)N1CCC(c2ccncc2)CC1 do in these assays?
Beta apoptosis: 111.3; Calb FLC: inconclusive; MPTP inh: 96.7; CSC inhib: inactive; Mdm2 MdmX PPI: inactive; MPTP counter: 98.8

Results for N#C/C(=C\c1ccc(-c2ccccc2Cl)o1)C(=O)Nc1nc2ccccc2s1 ?
Beta apoptosis: inactive; Calb FLC: inactive; MPTP inh: 74; CSC inhib: inactive; Mdm2 MdmX PPI: inactive; MPTP counter: 43

What do the screens show for `Cc1cccc(NC(=O)CSc2cccc3cccnc23)c1C`?
Beta apoptosis: inactive; Calb FLC: inactive; MPTP inh: inactive; CSC inhib: inactive; Mdm2 MdmX PPI: inactive

How did Cc1ccc(-n2cc(CNCCc3cscn3)c(-c3ccc(F)cc3)n2)cc1 do in these assays?
Calb FLC: inactive; MPTP inh: inactive; CSC inhib: inactive; Mdm2 MdmX PPI: inactive

How did O=C(Nc1cccc(Cl)c1)Nc1nc(-c2ccc(Cl)cc2)cs1 do in these assays?
Beta apoptosis: inactive; Calb FLC: inactive; MPTP inh: 92.2; CSC inhib: inactive; Mdm2 MdmX PPI: inactive; MPTP counter: 93.6

Results for CN1C(=O)CSc2ccc(NC(=O)NCCC3=CCCCC3)cc21 ?
Beta apoptosis: inactive; Calb FLC: inactive; MPTP inh: 75; CSC inhib: inactive; Mdm2 MdmX PPI: inactive; MPTP counter: 78

How did N/C(=N\OC(=O)c1cccc(C(F)(F)F)c1)c1cnccn1 do in these assays?
Beta apoptosis: inactive; Calb FLC: inactive; MPTP inh: inactive; CSC inhib: inactive; Mdm2 MdmX PPI: inactive

What do the screens show for `CC(C)CCSc1cc(NCCO)c([N+](=O)[O-])c2nonc12`?
Beta apoptosis: inactive; Calb FLC: inactive; MPTP inh: inactive; CSC inhib: inactive; Mdm2 MdmX PPI: inactive

What do the screens show for `O=C1NC[C@@H](CCCCN2C[C@H](Cc3ccccc3)N(CCc3ccc(O)cc3)C(=O)C2=O)N(CCc2ccccc2)C1=O`?
MPTP inh: inactive

Results for COc1cc(OC)c(OC)cc1CNC(=O)c1cccc(S(=O)(=O)N2CCc3ccccc3C2)c1 ?
MPTP inh: 98; Mdm2 MdmX PPI: inactive; MPTP counter: 104

How did CCOc1ccc(N=Nc2cc(C(C)C)ccc2O)cc1 do in these assays?
Beta apoptosis: inactive; Calb FLC: inactive; MPTP inh: inactive; CSC inhib: inactive; Mdm2 MdmX PPI: inactive

What do the screens show for `CCCCCCCCCCCCCCCC[N+](C)(C)CCl`?
MPTP inh: inactive

How did CN(C)c1ccc(N=C/C=C2/N(C)c3ccccc3C2(C)C)cc1 do in these assays?
Calb FLC: inactive; MPTP inh: 82.3; MPTP counter: 52.0
